GALK inhibitor = qHTS Assay for Inhibitors of Human Galactokinase (GALK): NCGC Sytravon Library Screen. 44,000 tested, under 10 active. Potency, µM (highest dose often 57.5 µM), for inactives: at the highest dose activity, negative = inhibition, usual class: inhibitors. AID 1347072, 2019. recombinant GALK, Kinase-Glo ATP luminescence, 1 h;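 also: plate controls were full GALK reaction for no effect and reaction lacking GALK for full effect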
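Reactions with and without enzyme served as controls. GALK at 5 nM phosphorylates 100 uM galactose using 35 uM ATP (HEPES pH 8.0, Mg2+) for 1 h at RT, with luminescence read 10 min after adding Kinase-Glo Plus.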
HTT promoter inh = Primary qHTS for Identification of Small Molecule Inhibitors of Huntingtin Promoter Activity | hit rate 0.93% among 48,000 | HEK293 HTT promoter firefly luciferase reporter, 24 h | Potency, µM (top dose mostly 57.5 µM), inactives show at the top dose activity change, negative = inhibition, most hits filed as inhibitors; also: potency is read from the fitted curve at half-maximal effect; nearly all actives have a fitted effect of over 50% in size
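HEK293 Fluc reporter, 2,500 cells/well, 24 h pre-culture; cpds up to 57.5 uM final, 24 h 37 degrees C; Dual-Glo, 10 min RT; normalized vehicle = 0%, zero RLU = -100%.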
NTMT1 inhibitor = Primary qHTS for Inhibitors of N-terminal methyltransferase 1 (NTMT1): MTaseGlo Assay. Potency, µM (highest dose often 114 µM), for the others: top-dose activity change, negative = inhibition, most hits filed as inhibitors. N-terminal Xaa-Pro-Lys N-methyltransferase 1 (Homo sapiens), Q9BV86. hit rate 2.5% among 59,000. AID 1645870, 2021. NTMT1 MTase-Glo SAH luminescence, purified enzyme;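 also: potency is read from the fitted curve at half-maximal effect; plate controls were DMSO vehicle for no effect and no enzyme for full effect; nearly all actives have a fitted effect of over 65% in size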
Target sequence (Q9BV86 whole entry, looked up): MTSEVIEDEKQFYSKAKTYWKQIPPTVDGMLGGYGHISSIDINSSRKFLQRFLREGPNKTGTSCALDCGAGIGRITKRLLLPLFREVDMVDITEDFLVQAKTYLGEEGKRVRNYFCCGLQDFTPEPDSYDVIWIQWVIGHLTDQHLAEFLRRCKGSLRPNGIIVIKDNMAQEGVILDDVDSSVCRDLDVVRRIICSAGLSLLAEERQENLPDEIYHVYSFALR
FH mod = Identification of activators of human fumarate hydratase by quantitative high-throughput screening; AID 1347055, 2019; hit rate 0.22% among 54,000; FH coupled MDH/diaphorase resazurin fluorescence, 15 min; Potency, µM (titrated, usually from 79.9 µM), for the others: top-dose activity change, negative = inhibition, usual class: inhibitors; Fumarate hydratase, mitochondrial (Homo sapiens), P07954; also: potency is read from the fitted curve at half-maximal effect; % is scaled to controls: 0 for no effect and ±100 for the full control effect; the screen sought activators but most active calls are inhibition curves; nearly all actives have a fitted effect of over 45% in size
Target sequence (P07954 whole entry, looked up): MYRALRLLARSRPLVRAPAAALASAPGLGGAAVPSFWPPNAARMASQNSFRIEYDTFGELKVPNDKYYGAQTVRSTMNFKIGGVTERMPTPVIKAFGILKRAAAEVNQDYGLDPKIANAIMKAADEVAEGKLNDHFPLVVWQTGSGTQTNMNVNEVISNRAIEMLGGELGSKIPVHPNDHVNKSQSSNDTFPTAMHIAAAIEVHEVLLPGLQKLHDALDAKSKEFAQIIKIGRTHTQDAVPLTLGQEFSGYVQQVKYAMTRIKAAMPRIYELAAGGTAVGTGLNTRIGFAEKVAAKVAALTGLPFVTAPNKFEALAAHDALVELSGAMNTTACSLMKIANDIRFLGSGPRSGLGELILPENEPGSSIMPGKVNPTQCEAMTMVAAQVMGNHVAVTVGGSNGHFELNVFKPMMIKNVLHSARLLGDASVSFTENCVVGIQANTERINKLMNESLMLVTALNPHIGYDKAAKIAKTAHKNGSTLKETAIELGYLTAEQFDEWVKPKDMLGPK
HTT-AS promoter = Primary qHTS for Identification of Small Molecule Activators of Huntingtin-Antisense Promoter Activity; HEK293 HTT-AS promoter firefly luciferase reporter, 24 h; response scale: percent change from vehicle, -100% = no light; Potency, µM (series often up to 57.5 µM), without a hit: at the top dose activity change, positive = activation, hits mostly activators; AID 1508624, 2021; hit rate 0.24% among 48,000; also: potency is read from the fitted curve at half-maximal effect; nearly all actives have a fitted effect of over 55% in size
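Firefly luciferase readout (Dual-Glo, 10 min RT) after 24 h, 37 °C compound exposure (final up to 57.5 uM) of HEK293 reporter cells cultured 24 h beforehand; PTC124 at 50 uM final as control inhibitor; activity scaled vehicle 0%, zero RLU -100%.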
CLK4 inh-1 = Confirmation Assay for Inhibitors of CDC-like Kinase 4 (Kinase-Glo Assay): SAR round 2. shares compounds with NTMT1 inhibitor. hit rate 90% among 90. Potency, µM (titrated, usually from 76.9 µM), inactives show top-dose activity, negative = inhibition, usual class: inhibitors. recombinant Clk4, Kinase-Glo ATP luminescence, 4.5 h
CLK4 inh-2 = Kinase Inhibition Study on Inhibitors of CDC-like Kinase 4 (Reaction Biology data): SAR round 2 | shares compounds with NTMT1 inhibitor | Reaction Biology kinase assay, 10 uM ATP | Potency, µM, actives largely listed as inhibitors | hit rate 100% among 65 | AID 504421, 2011; calls by dose curve
DYRK1A RBC = Kinase Inhibition Study on Inhibitors of Dyrk1a (Reaction Biology data) | AID 504424, 2011 | hit rate 90% among 65 | shares compounds with NTMT1 inhibitor | Potency, µM, most hits filed as inhibitors | Reaction Biology kinase assay, 10 uM ATP;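 active = compounds that showed inhibition of Dyrk1a and received a fitted potency; inactive = compounds that showed no inhibition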
CLK2 inh = Kinase Inhibition Study on Inhibitors of CDC-like Kinase 2 (Reaction Biology data) | shares compounds with NTMT1 inhibitor | Reaction Biology kinase assay, 10 uM ATP | Potency, µM, most hits filed as inhibitors | hit rate 90% among 65 | AID 504427, 2011;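 active = compound that inhibits Clk2 kinase in the dose series, with an IC50 potency reported; inactive = no inhibition seen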
CLK3 RBC = Kinase Inhibition Study on Inhibitors of CDC-like Kinase 3 (Reaction Biology data); shares compounds with NTMT1 inhibitor; recombinant CLK3 kinase assay, 10 uM ATP; Potency, µM, most hits filed as inhibitors; hit rate 40% among 65; AID 504428, 2011;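 active = compounds that inhibited Clk3 enough in the ten-dose series to give a half-maximal potency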
DYRK1B inh = Kinase Inhibition Study on Inhibitors of Dyrk1b (Reaction Biology data); shares compounds with NTMT1 inhibitor; Recombinant Dyrk1b kinase assay, 10 uM ATP; Potency, µM, most hits filed as inhibitors; hit rate 80% among 65; AID 504429, 2011;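 active = compounds whose dose response shows an inhibitor phenotype against the kinase Dyrk1b; inactive = compounds showing no inhibitor phenotype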
CLK1 inh = Kinase Inhibition Study on Inhibitors of CDC-like Kinase 1 (Reaction Biology data) | hit rate 90% among 65 | shares compounds with NTMT1 inhibitor | AID 504430, 2011 | recombinant Clk1 kinase assay, 10 uM ATP | Potency, µM, actives largely listed as inhibitors;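 active = compounds that block the splicing kinase Clk1 enough to give a fitted half-inhibition concentration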
USP2a K63 = Confirmation Assay for Inhibitors of Ubiquitin-specific Protease USP2a Using CHOP2 as the Reporter: K633; Potency, µM (highest dose often 57.5 µM), for the others: at the highest dose activity change, negative = inhibition, usual class: inhibitors; shares compounds with NTMT1 inhibitor; USP2 cleavage of DiUb K63-3IQF, fluorescence kinetic; hit rate 80% among 30
Casp6 counter = qHTS for Inhibitors of Ubiquitin-specific Protease USP2a Using CHOP2 as the Reporter: Caspase 6 Assay; activity change, negative = inhibition, % at 46.1 µM; shares compounds with NTMT1 inhibitor; Caspase 6 enzyme, Caspase-Glo 6 luminescence; 30 tested, under 10 active
NNMT counter = Counterscreen qHTS for Inhibitors of N-terminal methyltransferase 1 (NTMT1): NNMT MTaseGlo assay | NNMT MTase-Glo luminescence, SAH detection | Potency, µM (highest dose often 57.1 µM), for the others: at the top dose activity, negative = inhibition, hits mostly inhibitors | shares compounds with NTMT1 inhibitor | hit rate 10% among 120
Active calls of the source: *; i = inactive; ? = inconclusive; . = no result shown; ! = not confirmed by another sample; [ ] = remark or other dose. Only some compounds are listed: those with a hit (about 2.5% of all), similar ones and a draw of the others. Unless noted, calls follow the shape of the dose curve; as a rule, active = well fitted curve in the direction sought with a large enough effect; inconclusive = small, poorly fitted or top-dose-only effect, or another doubt; inactive = no such curve, though single readings can be large; an effect the other way counts as inactive or inconclusive.

SMILES	GALK inhibitor	HTT promoter inh	NTMT1 inhibitor	FH mod	HTT-AS promoter	others
CC(=O)Nc1cc(-c2nc3ccccc3s2)ccc1C	3.0%	63.6%	-3.8%	-19.0%	6.31µM*
O=C(O)c1cc(N(Cc2ccc(C3CCCCC3)cc2)C(=O)c2ccc(Oc3ccccc3)cc2)ccc1O	.	.	31.6µM*	?	.	NNMT counter=-19.3%
O=S(=O)(Nc1nc(CN2CCOCC2)nc2sc3c(c12)CCCC3)c1ccc2ccccc2c1	.	.	11.0%	.	.
OCc1ccc(-c2ccc3ncnc(N4CCOCC4)c3c2)o1	.	.	-14.1%	.	.	CLK4 inh-1=0.519µM*;CLK4 inh-2=1.15*;DYRK1A RBC=14.7µM*;CLK2 inh=14.2µM*;CLK3 RBC=i;DYRK1B inh=15µM*;CLK1 inh=5.35µM*
c1csc(-c2nc3ccccn3c2Nc2ccc3c(c2)OCCO3)c1	-1.2%	5.7%	?	-21.0%	13.4%
CN(C)CCC[C@]1(c2ccc(F)cc2)OCc2cc(C#N)ccc21	.	.	?	5.0%	.
CCc1ccc2nc(N3CCN(C(=O)C4CC4)CC3)sc2c1	0.1%	2.2%	-6.7%	-3.0%	?
Cc1ccc(CN(C)c2ncnc3ccc(-c4ccc(CO)n4C)cc23)o1	.	.	.	.	.	CLK4 inh-1=23.2µM*
CC1=CC(=O)c2ccccc2C1=O	.	-21.2%	?	?	-27.3%
CCCN(CCC)C(=O)C1=Cc2ccc(-c3ccc(C(=O)N4CCCC4)cc3)cc2N=C(N)C1	.	.	-18.6%	.	.
Cc1[nH]nc2ccc(-c3cncc(OC[C@@H](N)Cc4ccccc4)c3)cc12	.	?	25.1µM*!	?	-43.1%
Cc1ccc(-c2nc3ccccn3c2Nc2ccc3c(c2)OCO3)cc1	2.2%	-7.6%	?	?	-1.9%
COc1cc(Nc2nc(-c3ccncc3)nc3ccccc23)ccc1N1CCN(C)CC1	.	.	8.91µM*	.	.
O=C(Nc1ccc(S(=O)(=O)Nc2nccs2)cc1)c1cc(-c2ccccc2)nc2ccccc12	.	.	-18.6%	?	.	USP2a K63=1.72µM*;Casp6 counter=-1.8
CCOC(=O)c1ccc(N2C(=O)c3[nH]nc(-c4ccc(OCC)cc4)c3C2c2cccs2)cc1 (stereo unspecified)	0.1%	?	16.5%	-20.2%	-37.3%
FC(F)(F)c1ccccc1-c1nc(NCC#Cc2cccnc2)c2ccccc2n1	.	.	13.3%	.	.
CC(C)(CO)n1cc(C(=O)c2cncc(NC(=O)Cc3ccc(Cl)cn3)c2)c2cnc(N)nc21	.	.	5.4%	.	.
COc1ccccc1Nc1nc(-c2ccccc2F)nc2ccccc12	-0.3%	?	1.7%	-7.4%	-30.7%
C=C[C@H]1CN2CC[C@@H]1C[C@H]2[C@H](O)c1ccnc2ccc(OC)cc12	.	.	.	-14.4%[53.3 µM]	.
O=C(O)c1ccc2cc(-c3ccc(O)c(C45CC6CC(CC(C6)C4)C5)c3)ccc2c1	.	-18.1%	50.1µM*!	-15.6%[53.3 µM]	-8.9%
COC(=O)c1ccc(CN(Cc2ccc(OC)c(OC)c2)S(=O)(=O)c2cc(C(=O)Nc3cccc(C)c3)ccc2F)cc1	-5.2%	-19.6%	-1.2%	-12.7%	-2.7%

Screens deposited in PubChem BioAssay by National Center for Advancing Translational Sciences (NCATS).
